Test results reported in PubChem BioAssay AID1347131 (National Center for Advancing Translational Sciences (NCATS), 2019).
Out of some 410,000 compounds screened, about 2,000 (0.49%) were called active. Entries that show only a call come without a potency. Another 8% or so got no clear call; they are omitted. Calls follow the shape of the full dose curve; tested in HEK293 reporter line. This excerpt belongs to a sample that is enriched for actives.

Assay: qHTS Assay for Foot and Mouth Disease Virus Antivirals: Primary Screen against the MLPCN compound library; also: nearly all actives have a fitted effect of over 55% in size
Conditions: FMDV antiviral cell-based qHTS; series mostly up to 57.9 µM
Potency is read from the fitted curve at half-maximal effect.

Row | SMILES | Potency
1 | CC(C(=O)Nc1ccccc1-c1ccccc1)N(C)Cc1nc2ccccc2c(=O)[nH]1 (centres undefined) | inactive
2 | O=C(N/N=C/c1cccs1)C(O)c1ccccc1 (centres undefined) | inactive
3 | Cc1nnc(SCC(=O)N2CCCC2)n1-c1ccc(F)cc1 | inactive
4 | CCOc1ccc(-n2c(SCc3nc(-c4ccc(OC)cc4)no3)nnc2-c2ccncc2)cc1 | inactive
5 | Cc1ccc(Nc2sc(C(=O)c3ccccc3)c(N)c2C(=O)Nc2ccc(Cl)cc2)cc1 | 15.8 µM (active)
6 | CCOC(=O)c1sc(=S)n(C)c1NC(=O)c1ccccc1 | inactive
7 | COc1cccc(/C=N/NC(N)=S)c1OCc1cccc(Cl)c1 | 22.4 µM (active)
8 | COC(=O)c1ccc(-c2nc3ccccc3[nH]2)cc1 | 15.8 µM (active)
9 | Cc1cc(C)cc(NC(=O)c2ccc(N3C(=O)C4CCCCC4C3=O)cc2)c1 (centres undefined) | inactive
10 | Cc1nn2cc(-c3ccc(OC(C)C)cc3)nc2s1 | 14.1 µM (active)
11 | Cc1cc(C)c2nc(C(F)(F)F)nc(N3CCN(C(=O)c4ccco4)CC3)c2c1 | inactive
12 | O=C(COC(=O)c1ccco1)Nc1ccc2[nH]c(=O)[nH]c2c1 | inactive
13 | Cc1cc2nc(-c3ccc[nH]c3=O)[nH]c2cc1C | 12.6 µM (active)
14 | COc1cccc(/C=N/NC(=O)c2cc3c(OC)cccc3[nH]2)c1OC | inactive
15 | COc1cc(NC(=O)Cc2ccc(S(=O)(=O)N3CCOCC3)s2)c(OC)cc1Cl | inactive
16 | CN(c1ccccc1)S(=O)(=O)c1ccc(Cl)c(C(=O)Nc2nc3ccccc3[nH]2)c1 | inactive
17 | CCOc1cc(CNCc2ccncc2)cc(Br)c1OCc1ccccc1F | inactive
18 | Cc1cc(C)nc(NS(=O)(=O)c2ccc(-n3cccc3)cc2)n1 | inactive
19 | Cc1ccc(S(=O)(=O)N(C)CC(=O)Nc2ccncc2)cc1 | inactive
20 | CC(C)(C)n1ncc2c(=O)n(CC(=O)Nc3ccc(Cl)cc3)cnc21 | inactive
21 | Cc1cc(OCc2nc(-c3ccncc3)no2)cc(C)c1Cl | inactive
22 | Cc1ccc2nc(-c3ccc(NC(=O)COC(=O)c4cncc(Br)c4)cc3)sc2c1 | 17.8 µM (active)
23 | CC(=O)c1ccc(NC(=O)c2cc(S(=O)(=O)N3CCOCC3)ccc2C)cc1 | inactive
24 | COc1ccc2c(c1)C1(C)CC(C)(C)N2C(=O)N1c1ccccc1 (centres undefined) | inactive
25 | COc1ccc(C)cc1NC(=O)CN(C)S(=O)(=O)c1cc(C)ccc1OC | inactive

Row | SMILES | Potency
26 | CCN(CC)S(=O)(=O)c1cccc(NC(=O)COC(=O)c2cncc(Br)c2)c1 | inactive
27 | O=C(c1cc(-c2ccc(Cl)cc2Cl)on1)N1CCCC1 | 12.6 µM (active)
28 | Cc1ccc(-c2noc(CCC(=O)NCCN3CCc4ccccc4C3)n2)cc1 | inactive
29 | Cc1cccc(C)c1NC(=O)Cn1c(=O)n(Cc2ccco2)c(=O)c2ccc(C(=O)NC3CCCC3)cc21 | inactive
30 | Cc1ccn2c(/C=N/OCc3cccc(F)c3)c(-c3ccc(Cl)cc3)nc2c1 | inactive
31 | O=C(O)c1ccc(N/N=C/c2cc(Br)cs2)cc1 | 11.2 µM (active)
32 | COc1cccc2[nH]c3c(N4CCc5ccccc5C4)ncnc3c12 | inactive
33 | Cc1cccc(NC(=O)/C(C#N)=C\c2ccc(C(=O)O)cc2)c1 | inactive
34 | Cc1ccc2[nH]c(CSc3nnc(NC(=O)c4ccccc4F)s3)cc(=O)c2c1 | inactive
35 | CCOC(=O)Cn1nc(C)c(NC(=O)COc2ccc(OC)cc2)c1C | inactive
36 | Cc1sc2ncnc(NCC(c3ccco3)N3CCCC3)c2c1C (centres undefined) | inactive
37 | Cc1ccc(S(=O)(=O)N(C)CCCC(=O)Nc2ccncc2)cc1 | inactive
38 | Brc1ccc(OCc2ccccc2)c(CNCc2ccncc2)c1 | 20 µM (active)
39 | N#CC1=C(N)C(C#N)(C#N)[C@H](c2ccoc2)[C@H]2CN(Cc3ccccc3)CC=C12 | inactive
40 | Fc1ccc(-c2noc(-c3ccc4c(c3)CCO4)n2)cc1 | 12.6 µM (active)
41 | COCc1ccc(C(=O)Nc2cccc(S(=O)(=O)N(C)c3ccccc3)c2)cc1 | 15.8 µM (active)
42 | CCCc1nn2cc(-c3ccc(C)c(C)c3)nc2s1 | 14.1 µM (active)
43 | CN1CCN(S(=O)(=O)c2cccc(C(=O)Nc3ccc(Br)cc3Br)c2)CC1 | inactive
44 | O=C(c1cc2ccc3cccnc3c2[nH]1)N1CCN(c2cccc(Cl)c2)CC1 | inactive
45 | CCOc1ccc(/C=C2\CCc3ccccc3C2=O)cc1 | 20 µM (active)
46 | COC(=O)c1ccc2nc(-c3ccc(C#N)cc3)c(Cc3ccsc3)n2c1 | inactive
47 | O=c1c2cnn(-c3ccccc3)c2ncn1Cc1ccccc1 | inactive
48 | CCN(CC)CCNC(=O)COc1ccc(OC)cc1 | inactive
49 | CC(=O)Nc1ccc(S(=O)(=O)N(C)CC(=O)Nc2ccc(Br)cc2F)cc1 | inactive
50 | Cc1ccccc1-c1nc(CN2CCC(C(=O)NC3CCN(Cc4ccccc4)CC3)CC2)c(C)o1 | inactive

Row | SMILES | Potency
51 | COc1ccc2oc(C(=O)Nc3nc4ccc(S(C)(=O)=O)cc4s3)c(C)c2c1 | inactive
52 | CCOc1ccc(CCNC(=O)c2ccc3c(c2)sc2nc(-c4ccc(F)cc4)cn23)cc1OCC | inactive
53 | O=C1c2ccccc2C(=O)C1c1ccnc2ccccc12 | 14.1 µM (active)
54 | CC(=O)c1cccc(NC(=O)CN2CCc3cc4c(cc3C2C)OCCCO4)c1 (centres undefined) | inactive
55 | CN(C)S(=O)(=O)N1CCc2ccc(NC(=O)c3ccc(C(F)(F)F)cc3)cc2C1 | inactive
56 | O=C(c1ccc(=O)n(Cc2ccccc2)n1)N1CCN(C/C=C/c2ccccc2)CC1 | 15.8 µM (active)
57 | COc1ccc(C(CC(=O)Nc2cc([N+](=O)[O-])ccc2OC)c2ccccc2)cc1 (centres undefined) | inactive
58 | O=C(Nc1cccc(S(=O)(=O)N2CCCCC2)c1)c1cnccn1 | inactive
59 | COc1ccc(CCN(C)C(=O)c2cc(S(=O)(=O)N3CCCCC3)ccc2Cl)cc1OC | inactive
60 | O=C(Nc1sc2c(c1C(=O)Nc1ccc(Cl)cc1)CCCC2)c1cccs1 | inactive
61 | O=C(NC1CC1)C1CCN(S(=O)(=O)c2cc([N+](=O)[O-])ccc2Cl)CC1 | inactive
62 | O=C(Nc1ccc(Cl)c(C(F)(F)F)c1)c1cc2nc(-c3ccc4c(c3)OCO4)cc(C(F)(F)F)n2n1 | inactive
63 | COc1ccc(-c2nsc3c(N4CCCC4)ncnc23)cc1 | 22.4 µM (active)
64 | CCOC(=O)c1cc(-c2ccccc2)sc1NC(=O)CCN1C(=O)c2ccccc2C1=O | inactive
65 | O=C(Oc1ccc(-c2nc(-c3ccccn3)no2)cc1)c1ccccc1 | 14.1 µM (active)
66 | CCOc1ccc(NC(=O)N(Cc2ccc(CC)cc2)Cc2cn[nH]c2-c2ccc(OC)cc2)cc1 | inactive
67 | CC1Cc2ccccc2N1c1ncnc(N)c1[N+](=O)[O-] (centres undefined) | inactive
68 | CCOC(=O)c1nc2ccccc2s1 | inactive
69 | COc1ccc(C(=O)Nc2nc3ccccc3s2)c(OC)c1 | inactive
70 | CSc1ccccc1OCc1cc(C(=O)NCC(C)(C)N2CCOCC2)no1 | inactive
71 | O=C(/C=C/Nc1ccccc1F)c1ccc(Br)cc1 | 12.6 µM (active)
72 | O=C(/C=C/c1cccs1)N1CCC2(CC1)Oc1ccc(Cl)cc1C(=O)C21CC(c2cccnc2)=NO1 (centres undefined) | inactive
73 | CC(OC(=O)/C=C/c1ccco1)C(=O)NC1CCCCC1C (centres undefined) | inactive
74 | COc1cccc(NC(=S)NCc2cccs2)c1 | inactive
75 | COc1cccc(Nc2c3c(nc4c(-c5ccccc5)c(C)nn24)CCC3)c1 | inactive

Row | SMILES | Potency
76 | COc1ccc(-c2ccc(C(=O)N3CCN(C)CC3)c3occc23)c(C)c1 | inactive
77 | CCOC(=O)C1=C(C)Nc2ccccc2N=C1NC(=O)c1oc2ccccc2c1COC | inactive
78 | Cc1cccc(-n2c(O)c(C=Nc3ccccc3)c3ccccc3c2=O)n1 | inactive
79 | O=C(COc1ccc2c3c(c(=O)oc2c1)CCC3)N1CCN(c2ccc(F)cc2)CC1 | inactive
80 | Cc1ccccc1CS(=O)(=O)c1ccc(C(=O)N2CCOCC2)cc1[N+](=O)[O-] | inactive
81 | Cc1ccccc1-n1c(SCc2c(C)noc2C)nnc1-c1c[nH]c2ccccc12 | inactive
82 | Cc1ccccc1Nc1sc(C(=O)c2ccccc2)c(N)c1S(C)(=O)=O | inactive
83 | CCc1ccc(NC(=O)CSCc2nc(N)nc(Nc3ccccc3CC)n2)cc1 | inactive
84 | O=S(=O)(c1cccs1)N1CCN(CCc2ccccc2)CC1 | inactive
85 | COc1ccc(C(=O)NCC(=O)N2CC=C(c3ccccc3)CC2)cc1OC | inactive
86 | CC1C/C(=N/Nc2ccc([N+](=O)[O-])cc2[N+](=O)[O-])CC(C)(C)C1 (centres undefined) | inactive
87 | CCOc1cc(-c2c(C#N)c(=O)[nH]c3c2c(C)nn3-c2ccc(F)cc2)ccc1O | inactive
88 | FC(F)(F)c1cc(-c2cccs2)nc(-n2cc(Br)cn2)n1 | inactive
89 | Cc1ccc2nc(NC(=O)CSc3nccn3Cc3ccc(F)cc3)sc2c1 | inactive
90 | COc1ccc2oc(=O)c(C(=O)NCCc3c(C)[nH]c4ccc(C)cc34)cc2c1 | inactive
91 | O=C(CCCCCN1C(=O)c2ccccc2C1=O)Nc1cccc(O)c1 | inactive
92 | O=c1[nH]c(SCc2ccccc2Cl)nc2c1cnn2-c1ccccc1 | inactive
93 | C(=N\Nc1ccc2ccccc2n1)/c1ccc2c(c1)OCCO2 | inactive
94 | O=C(/C=C/c1cccs1)c1cc(Cl)ccc1OC(=O)N1CCOCC1 | 17.8 µM (active)
95 | CN(C)/C=C/C(=O)c1cccc(Oc2ncccn2)c1 | inactive
96 | COc1cccc(-c2nc(CS(=O)(=O)CC(=O)NCCCc3ccccc3)c(C)o2)c1 | inactive
97 | CCOc1cc(/C=N/Nc2cc(C)nc(-n3nc(C)cc3C)n2)ccc1O | inactive
98 | Cc1ccc(C)c(N2CCN(C(=O)c3ccc(N4CCCC4=O)cc3)CC2)c1 | inactive
99 | CS(=O)(=O)c1ccc(C(=O)Nc2ccc(-c3nc4ccccc4[nH]3)cc2)cc1 | inactive
